What all share (type): functional
The target in assay [1] is Solute carrier family 2, facilitated glucose transporter member 1 (Homo sapiens) (UniProt P11166). Put plainly: ST_JUDE_LEISH: Cytotoxicity at 2uM final concentration against transgenic Leishmania Mexicana promastigotes LmGLUT1 that are glucose transport deficient and complemented with the human glucose transporter GLUT1. Activity is measured by DNA content using SYBR green in vitro.

The target in assay [2] is Hexose transporter 1 (Plasmodium falciparum) (UniProt O97467). Put plainly: ST_JUDE_LEISH: Cytotoxicity at 2uM final concentration against transgenic Leishmania Mexicana promastigotes LmPfHT that are glucose transport deficient and complemented with the Plasmodium falciparum hexose transporter. Activity is measured by DNA content using SYBR green in vitro.
For assay [3], the target named is Glucose transporter (Leishmania mexicana) (UniProt O61059). Put plainly: ST_JUDE_LEISH: Cytotoxicity at 2uM final concentration against transgenic Leishmania Mexicana promastigotes LmGT2 that are glucose transport deficient and complemented with the L. Mexicana glucose transporter 2. Activity is measured by DNA content using SYBR green in vitro.

The results in this text go back to ChEMBL document CHEMBL3433997, “St. Jude Leishmania screening dataset” (2016).

Solute carrier family 2, facilitated glucose transporter member 1 (Homo sapiens), sequence (P11166 whole entry): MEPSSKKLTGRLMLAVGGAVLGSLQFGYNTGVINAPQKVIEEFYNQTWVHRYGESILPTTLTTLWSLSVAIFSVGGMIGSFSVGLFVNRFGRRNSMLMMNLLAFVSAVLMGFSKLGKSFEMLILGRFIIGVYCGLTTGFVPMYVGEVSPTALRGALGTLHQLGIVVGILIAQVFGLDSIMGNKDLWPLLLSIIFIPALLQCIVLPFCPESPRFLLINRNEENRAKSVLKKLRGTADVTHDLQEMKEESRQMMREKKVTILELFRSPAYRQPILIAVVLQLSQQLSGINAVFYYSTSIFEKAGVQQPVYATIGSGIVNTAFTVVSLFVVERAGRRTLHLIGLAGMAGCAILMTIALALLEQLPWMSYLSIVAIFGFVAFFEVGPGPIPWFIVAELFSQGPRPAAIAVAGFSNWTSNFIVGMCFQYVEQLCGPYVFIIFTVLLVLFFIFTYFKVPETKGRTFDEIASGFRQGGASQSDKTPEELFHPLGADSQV

Regarding `CC1(C)NC(N)=NC(=N)N1OCc1cc(Cl)c(Cl)cc1CON1C(=N)N=C(N)NC1(C)C`, the inhibition was 3.89% in assay [1], 2.37% in assay [2] and 0.54% in assay [3].

As for `CCOc1cc(Br)c(C(C)NC(=O)c2cccc(OC)c2)cc1OCC` (stereo not drawn), the inhibition in assay [1] is 0.82%; in assay [2], 0.03%; in assay [3], -0.19%.

Turning to `NC1=NC(Cc2ccccc2)N(c2ccc(Cl)cc2)C(N)=N1` (stereo not drawn), the inhibition in assay [1] turned out to be 8.89%; in assay [2], 6.99%; in assay [3] it was 5.89%.

For the molecule `COc1ccc(CCn2c(=N)c(C(=O)NCc3cccnc3)cc3c(=O)n4ccccc4nc32)cc1`, the inhibition in assay [1] amounted to 11.7%; in assay [2], 10.9%; in assay [3], 7.6%.

Consider `Cc1cccc2nc(-c3cccc(-c4ccc(C(=O)NCCc5ccc(O)c(=O)[nH]5)cc4)c3)[nH]c12`, for which the results for the inhibition in assay [1], in assay [2] and in assay [3] were 2.16%, 1.89% and 2.33%, respectively.

Take `Cc1ccccc1C1CCN(C2CCC(NC(=O)/C=C/c3ccc(F)cc3)CC2)CC1` (stereo not drawn): the results for the inhibition in assay [1], in assay [2] and in assay [3] were -1.42%, -0.14% and 0.53%, respectively.

For `COc1ccc(OC)c2c1CCN(CCN1CCC(C(=O)Nc3ccc(C(=O)Nc4ccc(Cl)cc4)cc3)CC1)C2`, the inhibition in assay [1] was 1.55%; in assay [2], 0.47%; in assay [3], 0.22%.

As for `CC(=NNC(S)=NC(c1ccccc1)c1ccccc1)c1ccccn1`, the inhibition in assay [1] came to 61%; in assay [2], 58.8%; in assay [3], 32%.

Consider `O=C(Nc1ccc(C(F)(F)F)cc1)c1cccc(S(=O)(=O)NC2CCN(CC3CCCCC3)C2)c1` (stereo not drawn), for which the inhibition in assay [1] is 2.01%; in assay [2], 0.63%; in assay [3] it was 0.63%.

For the molecule `COC(=O)c1sc(-c2ccc(Cl)cc2)cc1N(CCCN1CCC(N2CCCCC2)CC1)S(=O)(=O)c1ccc(C)cc1`, the values for the inhibition in assay [1], in assay [2] and in assay [3] were 23.5%, 11.2% and 9.1%, respectively.

For `Cc1cccc2nc(-c3ccc(-c4cccc(C(=O)NCCc5cn(C)cn5)c4)s3)[nH]c12`, the inhibition is 1.8% in assay [1], 1.96% in assay [2] and 1% in assay [3].

Consider `CC(c1cccc(S(=O)(=O)NCc2cccc(C(F)(F)F)c2)c1)N1CCC(N2CCCCC2)CC1` (stereo not drawn), for which the inhibition in assay [1] was 6.15%; in assay [2], 7.23%; in assay [3], 7.91%.

Turning to `O=C(Nc1ccc(N2CCN(Cc3ccccc3)CC2)cc1)c1cccs1`, the inhibition in assay [1] was 0.15%; in assay [2] it was 0.83%; in assay [3], -1.68%.

For the molecule `Cc1cc(OCCCN2CCN(CCN3CCOCC3)CC2)ccc1NC(=O)COc1ccc(Cl)cc1C(=O)c1cc(Cl)cc(C#N)c1`, the inhibition in assay [1] was 2.6%; in assay [2], 0.79%; in assay [3] it was 2.48%.

On to `CC(C)CCN1CCCN(Cc2ccc(C(=O)Nc3ccc(Cl)cc3)cc2)CC1`, for which the inhibition in assay [1] came to 11.1%; in assay [2], 11.3%; in assay [3], 11.6%.

Regarding `CC(C)[C@H]1CC[C@H](C)C[C@@H]1OC(=O)N[C@@H](Cc1ccc(O)cc1)C(=O)NC1CCN(Cc2ccc(OCCCN(C)C)cc2)C1` (stereo partly drawn), the inhibition was 5.09% in assay [1], 3.96% in assay [2] and 3.06% in assay [3].

Regarding `CC(C)(CN)c1nc(-c2ccc(Cl)c(O)c2)c(-c2ccnc(N)n2)[nH]1`, the results for the inhibition in assay [1], in assay [2] and in assay [3] were -0.87%, -0.81% and -1.58%, respectively.

For `COc1cccc(NC(=O)[C@H](C(C)C)n2c(=O)[nH]c3ccccc3c2=O)c1`, the inhibition in assay [1] is 1.34%; in assay [2] it was 0.97%; in assay [3], 5.04%.

As to `O=C(CN1CCN(C(C(=O)Nc2cc(C(F)(F)F)ccc2Cl)c2ccccc2)CC1)NC1CC1` (stereo not drawn), the inhibition in assay [1] stood at 0.74%; in assay [2], 2.72%; in assay [3], 3.2%.

For the molecule `COc1ccc2nccc([C@@H](O)CN3CCC(NCc4nc5cc(F)c(F)cc5[nH]4)CC3)c2c1`, the inhibition in assay [1] is 0.88%; in assay [2], 2.26%; in assay [3], -0.99%.

On to `Cc1ccc(-c2nc(N3CCN(C(=O)c4ccco4)CC3)c3ccccc3n2)cc1`, for which the inhibition in assay [1] is 2.55%; in assay [2] it was 0.57%; in assay [3], 0.1%.

Take `COc1ccc(CNC(=O)c2cnc3c(O)cccc3c2Nc2cccc(NC(=O)c3ccc(Cl)c([N+](=O)[O-])c3)c2)cc1`: the results for the inhibition in assay [1], in assay [2] and in assay [3] were 0.79%, 6.77% and 4.02%, respectively.

With `COc1ccccc1CN1CCC(CNC(=O)c2cc(-c3cccc(C(F)(F)F)c3)cs2)C1` (stereo not drawn), the inhibition in assay [1] was determined as 0.96%; in assay [2], 1.45%; in assay [3] it was 1.94%.

As to `O=S(=O)(Nc1ccc(CCN2CCC(N3CCCCC3)CC2)cc1)c1cccc(C(F)(F)F)c1`, the figures for the inhibition in assay [1], in assay [2] and in assay [3] were 6.42%, 7.5% and 5.56%, respectively.

For the molecule `CN1CCC(C(=O)Nc2ccc(-c3cccc(-c4nc5cc(C(F)(F)F)ccc5[nH]4)c3)cc2)CC1`, the inhibition in assay [1] stood at 0.78%; in assay [2] it was 2.62%; in assay [3], 2.31%.

Turning to `O=C(c1cccc(-c2cccc(-c3nc4ccccc4[nH]3)c2)c1)N1CCCCC1CN1CCC(O)C1` (stereo not drawn), the inhibition came out at 0.33% in assay [1], 0.78% in assay [2] and 0.03% in assay [3].

Take `COc1cc2c(cc1O)[C@@H]1[C@H](O)[C@@H](O)C=C3CCN(C2)[C@H]31`: the inhibition in assay [1] was found to be 4.04%; in assay [2], 3.79%; in assay [3], 1.58%.

For the molecule `Nc1nc(N)c2c(ccc3c2ccn3Cc2ccc3c(c2)OCO3)n1`, the inhibition in assay [1] is 97.8%; in assay [2] it was 97.5%; in assay [3], 93.7%.

As to `O=C(/C=C/c1ccc(Cl)c(Cl)c1)NCCCCCCN1CCN(C(=O)Nc2ccc(OC(F)F)cc2)CC1`, the figures for the inhibition in assay [1], in assay [2] and in assay [3] were 5.36%, 6.98% and 6.38%, respectively.

For the molecule `N=C(N)Nc1ccc(Cc2ccc(NC(=N)N)cc2)cc1`, the inhibition in assay [1] is -0.68%; in assay [2], -0.57%; in assay [3], 0.58%.

As for `O=C(NC1CCCCN(Cc2ccccc2O)C1)c1ccc(Cl)c(Cl)c1` (stereo not drawn), the inhibition in assay [1] was 7.63%; in assay [2] it was 5.13%; in assay [3], 3.76%.

One may read the inhibition as the relative decrease from the control value, in per cent.
